Compound activity as filed in PubChem.
HT1080-NT tox = qHTS for induction of synthetic lethality in tumor cells producing 2HG: qHTS for the HT-1080-NT fibrosarcoma cell line. HT-1080-NT fibrosarcoma viability, CellTiter-Glo ATP luminescence, 48 h. Potency, µM (highest dose often 46.1 µM), for inactives: at the highest dose activity, negative = less viability, actives largely listed as cytotoxic. 360,000 compounds, 1.6% hits;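 note: NT is the 2HG producing partner of a matched IDH1 knockdown line; 0% = DMSO-treated cells and -100% = media-only wells without cells; nearly all actives have a fitted effect of over 55% in size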
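A 48-hour cytotoxicity screen used HT-1080-NT cells plated 2 hours before compound delivery. ATP-based CellTiter-Glo luminescence measured viability, normalized to DMSO and no-cell controls.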
S2 tox = Viability Counterscreen for Primary qHTS for Inhibitors of ATXN expression; S2 cells (HEK-293 line with an ATXN2-luciferase reporter) viability, CellTiter-Fluor protease fluorescence, 24 h; AID 651635, 2014; 400,000 compounds, 0.49% hits; Potency, µM (series often up to 56.7 µM), most hits filed as cytotoxic; note: nearly all actives have a fitted effect of over 40% in size
HepG2 viability = qHTS for Inhibitors of TGF-b: Cytotox Counterscreen; AID 588856, 2011; 410,000 compounds, 0.76% hits; HepG2 CAGA-GFP viability, ATP luminescence, 18 h; Potency, µM (series often up to 46.1 µM), for the others: at the highest dose activity change, negative = cytotoxicity, most hits filed as cytotoxic
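HepG2 CAGA-GFP cells (1000/well, DMEM with 1% FBS) received compound, then TGF-beta at 500 pg/mL final, and were incubated 18 hours at 37 degrees C. Viability was read by CellTiter-Glo luminescence. Media-only wells were set as complete cell-killing and DMSO as no toxicity.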
HT1080 IDH1KD tx = qHTS for induction of synthetic lethality in tumor cells producing 2HG: qHTS for the HT-1080-IDH1KD cell line; HT-1080 IDH1 knockdown viability, ATP luminescence, 48 h; Potency, µM (top dose mostly 46.1 µM), for inactives: top-dose activity, negative = toxicity, usual class: cytotoxic; 360,000 compounds, 2% hits; AID 686971, 2013;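 note: 0% = DMSO wells and -100% = cell-free medium wells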
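Cytotoxicity counter-line: IDH1KD HT-1080, 48 h, CellTiter-Glo. Curves classed by r2, magnitude and activity.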
TGFb inhibitor = qHTS for Inhibitors of TGF-b; 410,000 compounds, 1.2% hits; Potency, µM (highest dose often 46.1 µM), without a hit: at the top dose activity, negative = inhibition, most hits filed as inhibitors; HepG2 CAGA-GFP TGF-b/SMAD3 reporter, GFP fluorescence, 18 h; TGF-beta stimulated, 500 pg/mL final; note: % is set by controls: 0 for no effect and ±100 for the full control effect; nearly all actives have a fitted effect of over 65% in size
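Per well, imaged GFP fluorescence of HEPG2 CAGA-GFP cells gives the signal; cells get compound, then TGF-beta (500 pg/mL final), 18 h at 37 degrees C; %Activity versus -TGF-beta and +DMSO controls.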
ATXN2 expr inh = Primary qHTS for Inhibitors of ATXN expression. Potency, µM (series often up to 57 µM), for the others: top-dose activity change, negative = inhibition, usual class: inhibitors. 360,000 compounds, 0.72% hits. HEK-293 ATXN2-luciferase reporter, luminescence, 24 h; note: % is set by controls: 0 for no effect and ±100 for the full control effect; nearly all actives have a fitted effect of over 55% in size
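qHTS (up to 57 uM final) was run with 24 h compound exposure of reporter cells at 37 °C. Each well was multiplexed: SteadyGlo luminescence measured ATXN2-luciferase expression after a fluorogenic Gly-Phe-AFC viability readout (25 uM final).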
Active calls of the source: *; i = inactive; ? = inconclusive; . = no result given; ! = not active in a repeat; [ ] = dose if it differs, or a comment. This is a sample that favours compounds with a hit; in the whole collection about 3.8% have one here. Calls come from the whole dose curve; as a rule, active = well fitted curve in the direction sought with a large enough effect; inconclusive = small, poorly fitted or top-dose-only effect, or another doubt; inactive = no such curve, though single readings can be large; an effect the other way counts as inactive or inconclusive. Potency is the fitted concentration of half-maximal effect.

SMILES	HT1080-NT tox	S2 tox	HepG2 viability	HT1080 IDH1KD tx	TGFb inhibitor	ATXN2 expr inh
CCN1CCCC1CNC(=O)c1ccc2c(c1)N(Cc1ccccc1F)C(=O)c1ccccc1S2(=O)=O (stereo unspecified)	-5%	i	1%	-30%	-3%	-8%
OC[C@@H]1CN(Cc2ccc(-c3ccccc3)cc2)C[C@H](n2cnc3c(NCc4ccncc4)ncnc32)O1	?	?	-23%	23µM*	?	0%
O=C(Nc1ccc2c(c1)OCO2)c1cc(-c2ccncc2)nc2ccccc12	18µM*	i	3%	18µM*	?	-12%
CCCCCC(=O)O[C@]1(C(C)=O)CC[C@H]2[C@@H]3CCC4=CC(=O)CC[C@]4(C)[C@H]3CC[C@@]21C	?	35µM*!	-37%	?	?	28µM*!
O=C1NC[C@H](Cc2ccccc2)N(CCc2cc(C(F)(F)F)cc(C(F)(F)F)c2)C1=O	-17%	.	.	-23%	.	.
CON=C1C[C@]2(C[C@@H]3C[C@@H](C/C=C(\C)C[C@@H](C)/C=C/C=C4\CO[C@@H]5[C@H](O)C(C)=C[C@@H](C(=O)O3)[C@]45O)O2)O[C@H](/C(C)=C/C(C)C)[C@H]1C	.	16µM*	.	.	.	.
Cc1ccc(S(=O)(=O)N2C[C@H]3n4c(=O)ccc(=O)n4C[C@H](OC(=O)NCc4ccccc4)[C@@]3(O)C2)cc1	?	?	6%	?	-7%	0%
Cc1ccc(CN2C(=O)c3oc4ccc(C)cc4c(=O)c3C2c2ccc(O)cc2)cc1 (stereo unspecified)	.	i	10%	.	21%	-4%
Cc1ccc(C(=O)N/C(=C/c2ccc(-c3ccc(Br)cc3)o2)C(=O)NC2CCS(=O)(=O)C2)cc1 (stereo unspecified)	-21%	i	-36%	-8%	-8%	-14%
CC1CN(CCC(=O)N2CCCC(C(=O)c3nccn3C)C2)Cc2cc(Cl)ccc2O1 (stereo unspecified)	.	i	.	.	.	.
COc1ccc(CN(C)CC(O)COC(c2ccccc2)c2ccccc2)c(OC)c1OC (stereo unspecified)	23µM*	i	-46%	?	?	-36%
CCC(C)[C@H]1O[C@]2(C=C[C@@H]1C)C[C@@H]1C[C@@H](C/C=C(\C)[C@@H](O[C@H]3C[C@H](OC)[C@@H](O[C@H]4C[C@H](OC)[C@H](NC(C)=O)[C@H](C)O4)[C@H](C)O3)[C@@H](C)/C=C/C=C3\CO[C@@H]4[C@H](O)C(C)=C[C@@H](C(=O)O1)[C@]34O)O2 (stereo partly specified)	.	3.2µM*!	.	.	.	.
Cc1c(C(=O)NCc2cccc(Br)c2)oc2ccc3c(c12)C(=O)CC(C)(C)O3	.	.	-7%	.	.	.
Cc1cc2cc(C(c3nnnn3C3CCCC3)N(Cc3cccnc3)Cc3ccco3)c(=O)[nH]c2cc1C (stereo unspecified)	?	i	3%	10µM*	?	-12%
NC(c1csc(Nc2cc(Oc3ccccc3)ncn2)n1)C1CCCCC1 (stereo unspecified)	?	?	-114%	4.6µM*	?	?
CC(O)CNCCCOc1ccc(Cl)cc1C(C)(C)C (stereo unspecified)	18µM*	?	-99%	?	?	34µM*
CC(=O)Nc1nc2cc3c(cc2s1)OCO3	-3%	i	-11%	-3%	5%	8%
Cc1c(C(=O)Nc2cccc(F)c2)oc2c1-c1nn(Cc3c(F)cccc3Cl)cc1CC2	.	.	-3%	.	0%	.
COc1ccc(C(=O)NCC(c2ccco2)N2CCc3ccccc32)cc1 (stereo unspecified)	4.1µM*	?	0%	5.8µM*	?	-28%
CCc1cccc(NC(c2nnc(-c3ccccc3)o2)c2ccc(F)cc2Cl)c1 (stereo unspecified)	.	i	-21%	.	?	5%
O=C(Cc1cccc2ccccc12)NNC(=O)Nc1cccc(Cl)c1	16µM*	i	-22%	?	3%	1%
NC1=NC[C@H](c2ccccc2)N1CCc1cc(C(F)(F)F)cc(C(F)(F)F)c1	?	.	-110%	?	11µM*	?
CC(=O)c1ccc(N2CCN(C(=O)CCC(=O)Nc3ccc4nc(N5CCN(C)CC5)cc(C)c4c3)CC2)cc1	-27%	i	-18%	23µM*	-1%	12%
Cn1c(=O)c2cc(NC(=O)Cc3ccccc3F)ccc2n1-c1ccc(C(C)(C)C)cc1	?	?	-19%	-28%	?	-12%
Cc1ccccc1-c1cccc([C@@H]2C[C@H]3[C@H](CON3C)CN2Cc2ccccc2)c1	-2%	i	-42%	?	14µM*	0%
SMILES	HT1080-NT tox	S2 tox	HepG2 viability	HT1080 IDH1KD tx	TGFb inhibitor	ATXN2 expr inh
CC(C)CCNC(=O)c1ccc2nc(Cc3ccccc3)oc2c1	.	i	-30%	.	-2%	-20%
CCN1CCN(Cc2ccc(NC(=O)c3cc(NC(=O)c4cc(C)on4)cc(OC)c3)cc2C(F)(F)F)CC1	?	?	-37%	?	?	?
CCOc1ccc(S(=O)(=O)N(C)c2ccc(OCC(=O)Nc3nc4ccccc4s3)cc2)cc1	-11%	i	-29%	6.5µM*	?	-13%
O=C(O)c1ccc2c3c(ncnc13)-c1ccccc1C2=O	?	i	1µM*	?	0.79µM*	?
CCCS(=O)(=O)NCc1c(C)ncc2c1CCN(C(=O)c1cccc(-c3ccccc3F)c1)C2	.	i	.	.	.	.
COc1cccc(N2CCN(Cc3nc4scc(-c5ccccc5)c4c(=O)[nH]3)CC2)c1	13µM*	i	16%	12µM*	-18%	-16%
Cc1cn2c(=O)cc(COc3cccc(NC(=O)c4ccccc4C)c3)nc2s1	.	i	-2%	.	-43%	-19%
CC(=O)C1=C(c2ccc(Cl)c(Cl)c2)N(C(C)=O)n2cnnc2S1	.	.	-94%	.	5.6µM*	.
Cc1cccc(N2CCN(c3ccc4cc(S(=O)(=O)N5CCC(C)CC5)ccc4n3)CC2C)c1 (stereo unspecified)	.	i	6%	.	0%	4%
COc1ccc(N2CCN(C(c3ccccc3)c3sc4nc(-c5ccco5)nn4c3O)CC2)cc1 (stereo unspecified)	.	.	-14%	.	-25%	.
O=C(Nc1ccc2c(c1)OCCO2)c1cc(-c2ccccc2)nc2ccccc12	-17%	i	-39%	-25%	4%	-21%
O=C(/C=C/c1ccncc1)c1ccc2c(c1)OCCO2	?	?	-88%	18µM*	?	-8%
O=C(CC1SC(=Nc2ccccc2)N(CCc2c[nH]c3ccccc23)C1=O)Nc1ccccc1F (stereo unspecified)	?	i	-24%	21µM*	?	-30%
CC(C)(C)OC(=O)[C@H](Cc1ccccc1)NC(=O)c1[nH]cnc1C(=O)N[C@@H](Cc1ccccc1)C(=O)OCc1ccccc1	-16%	?	-5%	-17%	?	3%
COCOCCn1cc(CN2CCS(=O)(=O)N(Cc3ccc(-c4ccc(Cl)c(Cl)c4)cc3)C(C)C2=O)nn1 (stereo unspecified)	23µM*	.	-109%	?	?	28µM*
Cc1cnn(CCC(=O)NNC(=S)Nc2ccc(F)cc2)c1	8%	i	-16%	13%	-1%	-11%
NC1=NC[C@@H](CC2CCCCC2)N1CCc1cc(C(F)(F)F)cc(C(F)(F)F)c1	-1%	18µM*	-93%	?	?	20µM*
